# Assay outcomes deposited in PubChem by National Center for Advancing Translational Sciences (NCATS).
# A selection: hits, their analogues and other compounds. The true share with any hit is near 4.7%.
# TGFb inhibitor: TGF-b pathway inhibition. Potency, µM (doses to about 46.1 µM), for the others: at the highest dose activity, negative = inhibition, actives largely listed as inhibitors. HepG2 CAGA-GFP TGF-b/SMAD3 reporter, GFP fluorescence, 18 h; TGF-beta stimulated, 500 pg/mL final. AID 588855. 410,000 compounds, 1.2% hits; also: potency is read from the fitted curve at half-maximal effect; % is scaled to controls: 0 for no effect and ±100 for the full control effect; nearly all actives have a fitted effect of over 65% in size
#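 Inhibition of TGF-beta-driven CAGA-GFP reporter expression in HEPG2 cells is measured by cellular GFP fluorescence after 18 h stimulation with 500 pg/mL recombinant TGF-beta in 1% FBS medium at 37 degrees C.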
# ATXN viability: viability counter-screen for ATXN expression inhibitors. S2 cells (HEK-293 line with an ATXN2-luciferase reporter) viability, CellTiter-Fluor protease fluorescence, 24 h. Potency, µM (top dose mostly 56.7 µM), usual class: cytotoxic. 400,000 compounds, 0.49% hits; also: potency is read from the fitted curve at half-maximal effect; nearly all actives have a fitted effect of over 40% in size
# HepG2 tox: HepG2 cytotoxicity, counter-screen for TGF-b inhibitors | 410,000 compounds, 0.76% hits | HepG2 CAGA-GFP viability, ATP luminescence, 18 h | AID 588856 | Potency, µM (titrated, usually from 46.1 µM), without a hit: at the highest dose activity change, negative = cytotoxicity, usual class: cytotoxic; also: potency is read from the fitted curve at half-maximal effect
#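 HepG2 CAGA-GFP cells (1000/well, DMEM with 1% FBS) received compound, then TGF-beta at 500 pg/mL final, and were incubated 18 hours at 37 degrees C. Viability was read by CellTiter-Glo luminescence. Media-only wells were set as complete cell-killing and DMSO as no toxicity.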
# D3 ag: agonists of human D3 dopamine receptor; max activation, %; D3R DiscoveRx beta-arrestin cells, luminescence, 90 min; AID 652048; 410,000 compounds, 0.58% hits; P35462; in the data active = max activation above about 30%; also: 0% is about no effect
# Target sequence (P35462 whole entry, looked up): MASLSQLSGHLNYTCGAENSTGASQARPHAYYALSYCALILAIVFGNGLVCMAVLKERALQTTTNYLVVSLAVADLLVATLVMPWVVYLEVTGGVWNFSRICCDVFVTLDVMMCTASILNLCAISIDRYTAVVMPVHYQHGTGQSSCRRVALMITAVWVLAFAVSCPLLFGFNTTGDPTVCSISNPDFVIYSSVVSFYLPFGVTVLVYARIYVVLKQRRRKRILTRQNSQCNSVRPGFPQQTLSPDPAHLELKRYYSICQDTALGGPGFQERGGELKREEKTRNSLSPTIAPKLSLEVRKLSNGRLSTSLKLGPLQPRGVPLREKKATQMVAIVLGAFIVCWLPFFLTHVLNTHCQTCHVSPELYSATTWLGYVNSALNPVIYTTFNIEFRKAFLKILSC
#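 Agonist mode: compounds and dopamine controls were applied to plated cells for 90 min at 37 degrees C after an overnight attachment at 1500 cells/well. Luminescent read-out followed 30 - 60 minutes at room temperature with DiscoveRx detection reagent.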
# D3 antag: antagonists of human D3 dopamine receptor | P35462 | 360,000 compounds, 2.5% hits | AID 652054 | max response, negative = inhibition, % | D3R cells, DiscoveRx beta-arrestin luminescence, antagonist mode; active compounds read low; in the data active = max response below about -50%; inconclusive = no clear call, values can overlap the other calls; also: % is scaled to controls: 0 for no effect and ±100 for the full control effect
#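 Cells plated overnight at 1500 cells/well, then exposed to library compounds with dopamine controls for 90 minutes at 37 degrees C. DiscoveRx reagent added for 30–60 minutes at room temperature; luminescence read, quantitative HTS format.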
# ATXN2 expr inh: ATXN2 expression inhibition; HEK-293 ATXN2-luciferase reporter, luminescence, 24 h; Potency, µM (titrated, usually from 57 µM), without a hit: at the top dose activity change, negative = inhibition, actives largely listed as inhibitors; 360,000 compounds, 0.72% hits; also: potency is read from the fitted curve at half-maximal effect; % is scaled to controls: 0 for no effect and ±100 for the full control effect; nearly all actives have a fitted effect of over 55% in size
#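 qHTS (up to 57 uM final) was run with 24 h compound exposure of reporter cells at 37 °C. Each well was multiplexed: SteadyGlo luminescence measured ATXN2-luciferase expression after a fluorogenic Gly-Phe-AFC viability readout (25 uM final).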
# * marks the source's active call; other numbers are inactive results; i = inactive; u = inconclusive; x = not tested or not shown; ! = a repeat was not active; [ ] = another dose, or the depositor's remark. Unless noted, calls follow the shape of the dose curve; as a rule, active = well fitted curve in the direction sought with a large enough effect; inconclusive = small, poorly fitted or top-dose-only effect, or another doubt; inactive = no such curve, though single readings can be large; an effect the other way counts as inactive or inconclusive.
SMILES,TGFb inhibitor,ATXN viability,HepG2 tox,D3 ag,D3 antag,ATXN2 expr inh
Cc1nn(-c2nc3ccccc3[nH]2)c(=O)c2ccccc12,-1%,i,3.2µM*,6,0,0.4µM*
NC(Cc1ccccc1)c1csc(NC(=O)Nc2ccccc2Oc2ccccc2)n1 (centres undefined),u,u,-104%,5,53,u
CCCc1sc(N/N=C/c2ccccn2)nc1-c1ccc(F)cc1,11µM*,16µM*,-106%,2,5,4µM*
Cc1nnc2n(Cc3ccccc3)c(=O)c3c4c(sc3n12)COC(C(C)C)C4 (centres undefined),27%,i,3%,1,4,-8%
CCCN(CCC)CCOc1cc(C)ccc1C(C)C,u,i,-39%,20,u,-31%
COc1cc(Br)c(C[N+]2(CCOCCC3CCC4CC3C4(C)C)CCOCC2)cc1OC (centres undefined),x,i,x,0,x,x
Cc1cc(S(=O)(=O)NCc2nc(N3CCCC3)c3cc(Cl)ccc3n2)c(C)s1,x,i,x,x,x,x
CSc1ccc(OC2CCN(Cc3ccccc3)CC2)cc1,-28%,i,-31%,-8,-51*,-15%
Cc1ccc(Cl)cc1NC(=O)CCn1c(=O)c2cccn2c2cccnc21,-7%,x,-2%,1,x,x
Cc1cc(/C=C2\Sc3ccccc3N2C)cc(C)[n+]1CC1CCCO1 (centres undefined),31%,x,-17%,-8,-17,1.2µM*
CC1Cc2ccccc2N1S(=O)(=O)c1cccs1 (centres undefined),-4%,i,2%,13,-110*,-12%
Cc1ccc([N+](=O)[O-])cc1NC(=O)CN1CCC(C)CC1,-9%,i,-5%,-12,-84*,-2%
CCOC(=O)c1sc(NC(=O)c2sccc2C)cc1C,2%,i,14µM*,2,30,90%
CCc1ccc(-c2cc(C)no2)cc1S(=O)(=O)NCCCN1CCN(c2ccccc2)CC1,18µM*,u,-21%,0,-77*,u
COC(=O)c1ccccc1NC(=O)CN1CCN(C23CC4CC(CC(C4)C2)C3)CC1,11%,i,4%,-39,-76*,-4%
COC(=O)Cc1ccc(NC(=O)c2ccc(C(C)(C)C)cc2)cc1,9%,i,-30%,1,24,0.79µM*
O=C(CN1CCN(c2cccc(Cl)c2)CC1)Nc1nccs1,4%,i,1%,0,4,u
CC1=NOC(=O)/C1=C\c1ccc(-c2ccc(Br)cc2)o1,u,u,-82%,3,-6,1%[11.3 µM]
CCn1c2ccccc2c2cc(N)ccc21,7%,u,1%,-2,u,-9%
COc1ccc(-c2nc(C)c(CCNC(=O)C(=O)Nc3ccccc3C#N)s2)cc1OC,20%,i,8%,5,x,25%
Cc1ccc2nc(-c3ccc(C)c(NC(=O)COc4ccccc4Cl)c3)oc2c1,2%,x,-22%,x,x,x
O=C1COc2ccc(-c3cc(-c4ccccc4)c4c(n3)-c3cc(Cl)ccc3OC4)cc2N1,-2%,i,1%,-7,x,10%
O=C(CNC(=O)c1cccs1)NCCN1CCN(c2ccccc2F)CC1,0%,i,0%,-11,-52*,-5%
COc1ccc(-n2c(C)nc3cc(C(=O)NC4CCCCCC4)ccc32)cc1,3%,i,-42%,-9,x,3%
C#CCN(C[C@@H]1[C@@H](OC(=O)NCC2CCCCC2)[C@@H](OC(=O)NCC2CCCCC2)Cn2c(=O)ccc(=O)n21)S(=O)(=O)c1ccc(C)cc1,7.1µM*,3.5µM*,-87%,-7,-81*,3.5µM*
O=C(NC1CCN(Cc2ccccc2)CC1)c1[nH]c(C(F)(F)F)nc1-c1ccccc1,-15%,i,-5%,-15,-85*!,-10%
CCOC(=O)CSCc1c(C#N)c2ccccc2n1C,-1%,i,9%,0,-52*,4%
CCc1cccc(OCCCCN(CC)CC)c1,-5%,i,4%,-25,-73*,-18%
Cc1[nH]nc2ccc(-c3cncc(OC[C@@H](N)Cc4ccccc4)c3)cc12,x,x,x,x,x,3.1µM*
